SMILES strings stand for the structures. Screen size: about 1,200 compounds; about 480 (40%) were called active. Not shown: some 29% with an inconclusive outcome. Calls come from the whole dose curve; as a rule, active = well fitted inhibition curve with a large enough effect; inconclusive = small, poorly fitted or top-dose-only effect; inactive = no such curve, though single readings can be large or run the other way. The list shows a part of the results.
% is set by controls: 0 for no effect and ±100 for the full control effect; potency is the fitted concentration of half-maximal effect.

A short description of the assay: qHTS Assay to Find Inhibitors of Chronic Active B-Cell Receptor Signaling: Hit Validation in Primary Screen. Note: nearly all actives have a fitted effect of over 75% in size. To be noted: ABC-DLBCL IkB-luc/CBR ratio luminescence, 4 h; series mostly up to 46.1 µM; activity change, negative = inhibition: at the top concentration. An excerpt: Diffuse large B-cell lymphoma (DLBCL) is the most common category of non-Hodgkin lymphoma, with ~20,000 new cases per year in the United States. DLBCL should be regarded as a collection of different neoplasms. Microarray gene expression analysis has defined two principal types of DLBCL, named for their similarity to normal B cell stages or activation states: a germinal center B-cell (GCB) type, and an activated B-cell (ABC) type. In ABC-DLBCL, a constitutive high-level activity of the NF-kappaB family of transcription factors has been observed (1) and NF-kappaB target genes are more highly expressed in ABC primary tumors than in GCB tumors. Functional studies have shown a constitutive high-level activity of the IkappaB (inhibitor of kappa-B) kinase (IKK) complex. […] Further analysis of DLBCL primary tumors for NF-kappaB target gene expression imply that although CARD11 is required for constitutive IKK activity in all ABC-DLBCL lines, mutations in CARD11 may be the root cause of IKK activation only in lines or tumors with such mutations. In other words, CARD11 mutations may explain NF-kappaB activation in only 10% of ABC-DLBCL cases. […] This process has been termed 'chronic active BCR signaling' (CABS). The goal of this screen is to find small-molecule inhibitors of the CABS pathway found in ABC-DLBCL lines using a cell-based assay that measures IkappaBalpa stability, which has already been extensively validated in the OCI-Ly3 line (PubChem AID:445; REF: 4). […] A cell-sensor assay for I-kappa-B-alpha stabilization has been developed. The assay uses green (CBG68) and red (CBR) emitting beetle luciferases [Chroma-GloTM developed by Promega Corp.] where the green luciferase is fused to IkappaBalpha and the red luciferase is present in its native state. Both luciferase genes are stably present in the TMD8 human ABC DLBCL cell line, but their expression is under the control of tetracycline-inducible promoters. Following the addition of doxycycline to induce expression of the luciferases, the green luminescence in control cultures rises only slowly because the CBG fusion partner IkappaBalpha is targeted by IKK activity for rapid degradation. In contrast, green luminescence rises rapidly in the presence of proteasome inhibitors or IKK inhibitors. The rise in red luminescence of CBR is not affected by proteasome or IKK inhibitors, and serves as normalization for cell number and nonspecific effects. Compounds were screened as a concentration-titration series that ranged from 46 uM to 3 nM. NIH Molecular Libraries Probe Production Network [MLPCN] NIH Chemical Genomics Center [NCGC] MLPCN Grant: R03 DA031086 PI Name: Dr. R. Eric Davis
Cells were seeded in 1536-well plates at 5000 cells/4uL in IMDM medium containing 0.5% FBS, w/o phenol red, 1% penicillin/streptomycin. Then, 23 nL of compounds or DMSO were delivered to each well using a pin tool. One uL 20ng/ml doxycycline was then dispensed into white solid 1536-well plates and the plates were incubated at 37C/5% C02 in a cell incubator for 4 hrs. Then 4 uL luminescent substrate mix (in-house prepared: 150 mM Tris-Cl, pH 7.6, 3 mM MgCl2, 1% Triton X-100, 5 mM DTT, 0.2 mM CoA, 0.15 mM ATP, 5 mM D-luciferin, final concentrations) was added to each well. The plate was incubated at r.t. for 10-15 min. The plates were measured on a ViewLux plate reader for green luminescence (540/20 nm filter) and red luminescence (618/8 nm filter). The green and red luminescent signals were corrected for red and green luminescence filter overlap using previously determined filter calibration constants (determined using the procedure outlined in the Promega Technical Manual; REF 4). The %Activity was determined from the ratio of corrected green/red luminescent values. MG132 were used as control. Green luminescent and ratio %Activity was determined by normalizing to the difference in signal between basal cells (0% Activity) and cells incubated with 10 uM of the proteasome inhibitor MG-132 (100% Activity). […]
On to `Cc1ccccc1C(=O)Oc1ccc2ccc(O)cc2c1`, for which the “activity change, negative = inhibition” value was -6.71% (inactive).

Take `Oc1ccc(NCc2cccc(OCc3ccccc3)c2)cc1`: the “activity change, negative = inhibition” value was -5.22% (inactive).

As for `COc1cc(OC)cc(C(=O)N/N=C(\C)CC(=O)Nc2ccccn2)c1`, the “activity change, negative = inhibition” value was -11.8% (inactive).

Turning to `O=C(Nc1ccc([N+](=O)[O-])cc1)Nc1ccon1`, the Potency was 8.2 µM (active).

On to `N#Cc1c(NC(=O)/C=C/c2ccco2)sc2c1CCCC2`, for which the Potency was 1.3 µM (active).

Regarding `CC(C)COc1ccc(C(=O)Nc2cc(S(=O)(=O)N3CCOCC3)ccc2N2CCCC2)cc1`, the “activity change, negative = inhibition” value was -6.48% (inactive).

On to `COc1cc(-c2noc(C)c2-c2ccc3[nH]ccc3c2)cc(OC)c1OC`, for which the Potency is 14.6 µM (active).

Consider `CCOC(=O)C1(C)C(C(=O)OC)=C(c2ccc(OC)cc2)c2ccccc2N1C(=O)OC` (centres undefined), for which the “activity change, negative = inhibition” value is -6.99% (inactive).

`COc1ccccc1CNC(=O)CSc1ccc(C)cc1`: the “activity change, negative = inhibition” value was -23.7% (inactive).

In the case of `CCOC(=O)C1=C(O)/C(=C/c2ccc(OCC(=O)O)c(OCC)c2)SC1=Nc1ccccc1`, the “activity change, negative = inhibition” value was -14.4% (inactive).

`Cc1ccc(C)c(/C=N/NC(=S)NC(C)C)c1`: the “activity change, negative = inhibition” value was -8.95% (inactive).

On to `C(=N\Nc1nc2ccccc2s1)/c1ccccn1`, for which the Potency was 14.6 µM (active).

Turning to `CCOc1cc(NC(=O)CCl)c(OCC)cc1NC(=O)CCl`, the Potency is 5.8 µM (active).

Turning to `Cc1cc(C(=O)OCC(=O)NCc2ccco2)c(C)n1-c1ccc(F)cc1`, the “activity change, negative = inhibition” value was 38.7% (inactive).

On to `CCC1=Nc2cc(C(=O)NCCCOC(C)C)ccc2Sc2ccc(C)cc21`, for which the Potency is 2.59 µM (active).

Regarding `CCOC(=O)c1ccc(-c2c(-c3cc(OC)c(OC)c(OC)c3)noc2C)cc1F`, the Potency was 8.2 µM (active).

Regarding `CCCCNC(=S)NNC(=O)CCn1nc(C)c(Br)c1C`, the “activity change, negative = inhibition” value was -4.91% (inactive).

On to `Cc1ccc(CNC(=O)Cc2ccc(-n3c(=O)[nH]c4ccsc4c3=O)cc2)cc1`, for which the Potency was 4.11 µM (active).

Consider `CCOC(=O)C1C(C(=O)OC)=C(c2ccc(OC)cc2)c2ccccc2N1S(=O)(=O)C(F)(F)F` (centres undefined), for which the “activity change, negative = inhibition” value is -14% (inactive).

Regarding `CCOc1ccc2[nH]c(C(=O)N/N=C/c3ccc(OC)cc3)cc2c1`, the Potency is 2.91 µM (active).

Turning to `CCOC(=O)c1[nH]c(C)c(C(=O)c2cc(F)ccc2F)c1C`, the Potency is 11.6 µM (active).

`CC(C)n1c(SCC(=O)Nc2ccccc2)nc2c1c(=O)n(C)c(=O)n2C`: the Potency was 18.4 µM (active).

In the case of `O=c1[nH]c(-c2ccccn2)nc2sc(-c3ccccc3)cc12`, the Potency was 2.31 µM (active).

In the case of `N#CC1=C2SCC(O)(c3ccccc3)N2C(=O)CC1c1ccccc1` (centres undefined), the Potency was 18.4 µM (active).

As for `CCc1ccccc1NC(=S)N=Nc1c(O)n(C)c2ccc(S(=O)(=O)N3CCOCC3)cc12`, the “activity change, negative = inhibition” value is 26.3% (inactive).

On to `C=CCNC(=S)N/N=C/c1ccc(C)s1`, for which the “activity change, negative = inhibition” value was -9.11% (inactive).

In the case of `Cc1nc2ncccn2c1-c1csc(Nc2ccc(N(C)C)cc2)n1`, the Potency is 7.31 µM (active).

`Cc1ccc(OCCN2C(=O)C(=O)c3cc(C)ccc32)cc1`: the Potency was 20.6 µM (active).

Turning to `COc1ccccc1-c1nnc2sc(-c3ccc(N(C)C)cc3)nn12`, the Potency is 1.16 µM (active).

`O=C(/C=C/c1ccc(-c2ccccc2[N+](=O)[O-])o1)c1ccccc1`: the “activity change, negative = inhibition” value is -8.15% (inactive).

As to `COc1ccc(/C=C/C(=O)c2cc(F)ccc2OC(=O)c2ccccc2OC)cc1OC`, the Potency was 1.3 µM (active).

As for `COc1ccc(Nc2cc3n(c(=O)n2)CCc2cc(OC)c(OC)cc2-3)c(C)c1`, the Potency was 5.17 µM (active).

For the compound `CSc1nc(N(C)NC(=O)c2ccc(Cl)cc2)c2ccccc2n1`, the “activity change, negative = inhibition” value is 37.4% (inactive).

For `CCC1=Nc2cc(C(=O)NCc3ccco3)ccc2Sc2ccc(Cl)cc21`, the Potency is 2.91 µM (active).

On to `COc1cc(/C=C/c2ccc3cccc(O)c3n2)c(Br)cc1O`, for which the Potency is 18.4 µM (active).

As for `COc1cc(NC(=O)COC(=O)Cc2ccc(-c3ccccc3)cc2)cc(OC)c1`, the “activity change, negative = inhibition” value was -9.19% (inactive).

As for `O=C(NC(=S)NC1CCSC1=O)c1cccs1` (centres undefined), the “activity change, negative = inhibition” value was -12.7% (inactive).

For the compound `COc1ccc2c(c1)sc1nc(-c3ccccc3)cn12`, the Potency was 3.26 µM (active).

With `COc1cc(-c2noc(C)c2-c2ccc(N(C)C)nc2)cc(OC)c1OC`, the Potency is 2.31 µM (active).

For the compound `CCOC(=O)COc1cccc2c(=O)n(CC(=O)NCc3ccc(F)cc3)ccc12`, the Potency is 3.26 µM (active).

For `COc1cc(NC(=S)NC(=O)c2ccccc2F)ccc1NC(=O)c1ccco1`, the “activity change, negative = inhibition” value is 41.4% (inactive).

Consider `CCOC(=O)C(C)Oc1cccc2c(=O)n(CC(=O)NCc3ccc4c(c3)OCO4)ccc12` (centres undefined), for which the Potency is 20.6 µM (active).

Consider `CCCC(=O)O[C@]1(C(=O)CO)CC[C@H]2[C@@H]3CCC4=CC(=O)CC[C@]4(C)[C@H]3[C@@H](O)C[C@@]21C`, for which the “activity change, negative = inhibition” value is -35.5% (inactive).

In the case of `O=C(Cc1ccc(-c2ccccc2)cc1)NCc1ccccc1`, the Potency is 0.517 µM (active).

Take `CCOC(=O)C(NC(=O)N(C)C)(Nc1sc(C)c(CC)c1C#N)C(F)(F)F` (centres undefined): the “activity change, negative = inhibition” value is -16.9% (inactive).

`COc1ccc(/C=C/C(=O)c2cc(F)ccc2OC(=O)c2ccccc2C)cc1OC`: the Potency was 1.3 µM (active).

For `Cc1nn(CCC(=O)NNC(=S)Nc2ccccc2)c(C)c1Br`, the “activity change, negative = inhibition” value is -4.17% (inactive).

For the compound `COc1ccc(N2C(=O)CS/C2=N\C(=S)Nc2ccccc2)cc1`, the “activity change, negative = inhibition” value is 0.626% (inactive).

As for `O=c1cnnc(N/N=C/C2CC=CCC2)[nH]1` (centres undefined), the “activity change, negative = inhibition” value was -5.08% (inactive).

For the compound `Cc1ccc(/C=N/NC(=O)c2cc(-c3cccnc3)nc3ccccc23)cc1`, the Potency was 2.31 µM (active).

For `COc1cccc(N2CCN(C(=O)c3ccc(CS(=O)c4ccc(Cl)cc4)o3)CC2)c1` (centres undefined), the Potency was 23.1 µM (active).

Turning to `O=C(Oc1ccc(F)cc1C(=O)/C=C/c1cccs1)c1cccc([N+](=O)[O-])c1`, the Potency was 1.46 µM (active).

`CCCNc1ccc(C(=O)OCC)cc1[N+](=O)[O-]`: the “activity change, negative = inhibition” value was 64.1% (inactive).

For `CCn1ncc(C2=NOC(C(=O)NCc3ccc(Cl)cc3)C2)c1C` (centres undefined), the Potency is 8.2 µM (active).

Take `O=C(c1ccc(Cl)cc1)c1cc([N+](=O)[O-])ccc1N1CCOCC1`: the Potency was 5.8 µM (active).

For the compound `CCOC(=S)SCC(=O)Nc1nc(-c2ccc(Br)cc2)cs1`, the Potency was 3.66 µM (active).

As to `COc1ccccc1OCCCN1C(=O)C(=O)c2cccc(C)c21`, the “activity change, negative = inhibition” value is -9.96% (inactive).

Regarding `CSc1nc(N(C)NC(=O)c2cccc(C)c2)c2ccccc2n1`, the Potency was 1.3 µM (active).

For `Cc1ccc(N=Nc2c(C)[nH]n(C(N)=S)c2=O)cc1`, the “activity change, negative = inhibition” value was -6.9% (inactive).

As to `COc1cc(-c2noc(C)c2/C=C/c2ccc(OC(C)=O)cc2)cc(OC)c1OC`, the Potency was 4.61 µM (active).

Consider `CCOc1cccc(/C=C/c2ccc3cccc(O)c3n2)c1OC`, for which the “activity change, negative = inhibition” value is 44.8% (inactive).

For `COc1cc2cnc(-c3ccccc3)cc2cc1OC`, the Potency was 20.6 µM (active).

In the case of `S=c1nc2ccccc2c2nc(-c3ccccc3)[nH]n12`, the Potency is 23.1 µM (active).

With `CCOC(=O)N1CCC(NC(=O)c2ccc3c(c2)N=C(C)c2c(C)ccc(C)c2S3)CC1`, the Potency was 6.51 µM (active).

The record behind these values is PubChem BioAssay AID651558 (National Center for Advancing Translational Sciences (NCATS), 2012).
